Results on 63 molecules are retold here after PubChem BioAssay AID1347131 (National Center for Advancing Translational Sciences (NCATS), 2019).

SMILES strings stand for the structures. Screen size: about 410,000 compounds; about 2,000 (0.49%) were called active. Not shown: some 8% with an inconclusive outcome. Calls follow the shape of the full dose curve; tested in HEK293 reporter line. What follows is part of a selection rich in actives, with near analogues and random picks from the rest. A call without a number means that no potency is given here.
Potency is read from the fitted curve at half-maximal effect.

A short description of the assay: qHTS Assay for Foot and Mouth Disease Virus Antivirals: Primary Screen against the MLPCN compound library. Also: nearly all actives have a fitted effect of over 55% in size. The conditions noted are these: FMDV antiviral cell-based qHTS; series mostly up to 57.9 µM.
With `CCC(Sc1nc(C)cc(C)n1)C(=O)O` (stereo not drawn), the Potency result is “inactive”.

On to `CC(C)(C)OC(=O)N1CCCC(C(=O)Nc2cccc(C(=O)NCc3ccccc3)c2)C1` (stereo not drawn), for which the Potency result was “inactive”. The figure for `CC(C)C(=O)N1CCN(c2nc(-c3ccccc3)c3c(c2C#N)CCCC3)CC1` is 22.4 µM (active); for `CC(C)C[C@H]1CN=C(N(C)C)N1CCCCc1ccccc1` it is “inactive”; for `C=CC[C@@H](CC(=O)OC(C)(C)C)C(=O)OC[C@@H]1CCCN1C(=O)[C@@H](CC=C)CC(=O)N[C@@H](CO)Cc1ccccc1` it is “inactive”. The same measure for `CCOc1ccc(-c2nnc(-c3cccs3)o2)cc1`: 15.8 µM (active).

On to `CCCCC(CC)CNC(=O)c1ccc2c(=O)n(CCOC)c(=O)[nH]c2c1` (stereo not drawn), for which the Potency entry is “inactive”. `CCc1cc(C(=O)N2CCCC(C(=O)c3ccc(Cl)cc3)C2)no1` (stereo not drawn): the Potency entry is “inactive”. As to `COc1cccc(CNC(=O)Cn2cc3c(n2)-c2c(oc(C(=O)N4CCOCC4)c2C)CC3)c1`, the Potency entry is “inactive”.

As to `CC(C)C(OC(=O)c1cccc(S(=O)(=O)NCC(F)(F)F)c1)C(=O)NC(N)=O` (stereo not drawn), the Potency result was “inactive”. Regarding `CCc1nnc(NC(=O)c2cccc(C(=O)Nc3nnc(CC)s3)n2)s1`, the Potency result was “inactive”. The same measure for `O=C(Nc1nc2ccccc2s1)c1ccc2c(c1)OCO2`: 14.1 µM (active); for `CCOC(=O)c1ccc[n+](C(C)C(=O)c2ccc(-c3ccccc3)cc2)c1` (stereo not drawn): “inactive”; for `Cc1ccc(CS(=O)(=O)c2ncc(Cl)c(C(=O)Nc3nc4ccc(F)cc4s3)n2)cc1`: “inactive”. The same measure for `C[C@H](NC(=O)c1ccc(C(C)(C)C)cc1)C(=O)N1CCN(C/C=C/c2ccccc2)CC1`: “inactive”; for `COc1cc2c(cc1NC(=O)c1cc(-c3ccncc3)nc3ccccc13)oc1ccccc12`: “inactive”; for `CCOc1ccccc1C(=O)NC(C(=O)N(C)Cc1ccc2c(c1)OCO2)C(C)C` (stereo not drawn): “inactive”.

Regarding `CCN(C(=O)COC(=O)/C=C/c1cccc(Br)c1)C1CCS(=O)(=O)C1` (stereo not drawn), the Potency entry is “inactive”. The same measure for `Cc1nc(-c2cccc(NC(=O)c3ccc(Cl)c(S(=O)(=O)N4CCCC4)c3)c2)cs1`: “inactive”. The same measure for `O=C1C(C=Nc2ccccc2)=C(O)c2ccccc21`: 10 µM (active); for `Nc1nonc1-n1nnc(C(=O)N/N=C/c2ccc(O)cc2)c1COc1ccc(F)cc1`: “inactive”; for `O=C(O)c1ccnc(Cl)c1`: “inactive”. The same measure for `CN1/C(=C\C(=O)COC(=O)CNC(=O)c2ccc3ccccc3c2)C(C)(C)c2ccccc21`: “inactive”; for `O=C1c2ccccc2C(=O)C1c1ccnc2ccccc12`: 14.1 µM (active); for `O=S(=O)(Nc1ccccc1Cl)c1ccc2[nH]c(=S)oc2c1`: “inactive”. On to `CC(=O)C1=C(c2ccc(F)cc2)N(C(C)=O)n2c(nnc2C2CCCCC2)S1`, for which the Potency entry is “inactive”. The same measure for `Cc1ccc(-c2noc(CCC(=O)NCCN3CCc4ccccc4C3)n2)cc1`: “inactive”; for `O=C(Nc1cccc(-c2ccc(N3CCCCC3)nn2)c1)C(F)(F)F`: 14.1 µM (active). The same measure for `CN(C)S(=O)(=O)c1ccc(C(=O)N2CCC(c3nc4ccccc4o3)CC2)cc1`: “inactive”; for `CC1CCc2sc(C(=O)N3CCN(c4ncccn4)CC3)cc2C1` (stereo not drawn): “inactive”.

In the case of `O=C(COc1ccc(F)cc1)Nc1ccc2nc(SCC(=O)N3CCc4ccccc43)sc2c1`, the Potency entry is “inactive”.

Consider `C=CC(COCc1ccccc1)N([C@@H](Cc1ccccc1)C(=O)OC)S(=O)(=O)c1ccccc1Br` (stereo partly drawn), for which the Potency entry was “inactive”. The same measure for `Cc1ccccc1CN1C2=NCCN2c2ccccc21`: “inactive”; for `Cc1nc2nc(-c3ccc(Cl)cc3)cn2nc1C`: 10 µM (active). The same measure for `CCOC(=O)C1(CCOc2ccccc2)CCN(Cc2ccc(OC)c(O)c2)CC1`: “inactive”; for `COC(=O)c1ccc(CSc2ncnc3ccccc23)o1`: “inactive”. `O=C(CSCc1ccc(F)cc1)N1CCN(c2ccc(F)cc2)CC1`: the Potency result was “inactive”.

Consider `CCOc1ccccc1/C=N/n1c(C)nc2ccccc2c1=O`, for which the Potency entry was “inactive”. The same measure for `O=C(CCCc1nc2ccccc2s1)N1CCN(S(=O)(=O)c2cccs2)CC1`: 25.1 µM (active). The figure for `CC(=O)c1sc(NC(=O)C2COc3ccccc3O2)nc1C` (stereo not drawn) is 11.2 µM (active); for `Cc1[nH]c2ccccc2c1C(=O)CN1C(=O)C(=O)N(CCC2=CCCCC2)C1=O` it is “inactive”. The same measure for `CCOc1cc(/C=C2\C(=O)N(c3ccc(C(N)=O)cc3)N=C2C)ccc1OC(=O)c1cccs1`: “inactive”; for `O=C(CN1CCN(S(=O)(=O)c2cc(C(F)(F)F)ccc2Cl)CC1)N1CCc2ccccc2C1`: “inactive”. On to `Cc1ccccc1CS(=O)(=O)c1cn(CC(=O)N2CCC(C)CC2)c2ccccc12`, for which the Potency result was “inactive”. The figure for `COc1cc(NS(=O)(=O)c2ccc(C)cc2C)cc(OC)c1OC` is 20 µM (active). The same measure for `c1ccc(C2=Nn3c(nnc3-c3ccccn3)SC2)cc1`: “inactive”. The entry for `N#CC(=C=[N-])c1nc2ccccc2nc1-[n+]1ccccc1` is “inactive”.

`O=C(c1ccco1)N1CCN(c2ncnc3c(-c4ccc(Cl)cc4)nsc23)CC1`: the Potency entry is “inactive”. As to `CCOCCc1nnc(NC(=O)CS(=O)(=O)Cc2ccccc2)s1`, the Potency result is “inactive”.

For the molecule `Cc1cc(C)c(NS(=O)(=O)c2ccc3c(c2)NC(=O)CC(=O)N3)c(C)c1`, the Potency entry was “inactive”. For the molecule `C=CCc1ccccc1OCC(O)CN1CCN(c2ccccc2OC)CC1` (stereo not drawn), the Potency entry is “inactive”. The entry for `CC(NC(=O)C1CCN(CCOc2ccc(Cl)cc2)CC1)c1cccc2ccccc12` (stereo not drawn) is “inactive”; for `O=C(Nc1ccccc1)/C(=C/c1ccccc1)c1ccccc1` it is “inactive”.

On to `CC1=CN2C(=N)/C(=C/c3ccco3)C(=O)N=C2S1`, for which the Potency was 12.6 µM (active). The same measure for `Cc1ccc(C(=O)N2CCN(c3nc4ccccc4n3C)CC2)cc1`: “inactive”; for `Cc1cc(C)cc(-n2c(SCC(=O)Nc3cccc(F)c3)nc3c([nH]c4ccccc43)c2=O)c1`: “inactive”. The same measure for `Cc1cc(C)n2nc(SCc3ccc(F)cc3Cl)nc2n1`: “inactive”. The entry for `COc1ccc(C)cc1NC(=O)CN(C)S(=O)(=O)c1cc(C)ccc1OC` is “inactive”.

For `COc1cc(/C=N/NC(N)=S)cc(Br)c1OCc1ccccc1F`, the Potency entry was “inactive”. With `Cc1ccc2nc(-c3ccc(NC(=O)CCS(=O)(=O)c4ccccc4)cc3)sc2c1`, the Potency is 10 µM (active). The entry for `CCc1ccc(-n2c(=O)c3c4c(sc3n(CC(=O)N3CCCCC3CC)c2=O)CCC4)cc1` (stereo not drawn) is “inactive”; for `COc1cc(SC)ccc1C(=O)NCCOc1c(C)cc(C)cc1C` it is “inactive”; for `Cc1cc(C(=O)C(=O)N(C)C)c(C)n1-c1ccc([N+](=O)[O-])cc1` it is “inactive”.
